# From paper PMC5540273 (PLoS ONE, 2017)
# Like-named read-outs stand apart in the source and are kept apart here.
# Key:
# Conditions in all cases: n = 1
# ACVR2B = system: ACVR2B
# ACVRL1 = system: ACVRL1
# ADCK3 = system: T1, ADCK3
# T1 construct: gene CABC1
# ADCK4 = system: ADCK4
# AKT1 = system: AKT1
# AKT2 = system: AKT2
# AKT3 = system: AKT3
# ALK = system: ALK
# AMPK-alpha1 = system: T2, AMPK-alpha1
# T2 construct: gene PRKAA1
# AMPK-alpha2 = system: T3, AMPK-alpha2
# T3 construct: gene PRKAA2
# ANKK1 = system: ANKK1
# ARK5 = system: T4, ARK5
# T4 construct: gene NUAK1
# ASK1 = system: T5, ASK1
# T5 construct: gene MAP3K5
# ASK2 = system: T6, ASK2
# T6 construct: gene MAP3K6
# AURKA = system: AURKA
# AURKB = system: AURKB
# AURKC = system: AURKC
# AXL = system: AXL
# BIKE = system: T7, BIKE
# T7 construct: gene BMP2K
# BLK = system: BLK
# [1] = concentration: 1 μM, replicates: in singlicate
# 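Further: KINOMEscan kinase panel screen.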
compound,measurement,setting,value
Cc1cc(-c2ccc3c(c2)CC[C@@H](N[C@@H](C)c2ccccc2)C3)cnc1N.Cl [GW412617],%Inh,ACVR2B; [1],0%
same,%Inh,ACVRL1; [1],37%
same,%Inh,ADCK3; [1],41%
same,%Inh,ADCK4; [1],1%
same,%Inh,AKT1; [1],0%
same,%Inh,AKT2; [1],27%
same,%Inh,AKT3; [1],14%
same,%Inh,ALK; [1],52%
same,%Inh,AMPK-alpha1; [1],2%
same,%Inh,AMPK-alpha2; [1],20%
same,%Inh,ANKK1; [1],69%
same,%Inh,ARK5; [1],13%
same,%Inh,ASK1; [1],33%
same,%Inh,ASK2; [1],0%
same,%Inh,AURKA; [1],0%
same,%Inh,AURKB; [1],35%
same,%Inh,AURKC; [1],26%
same,%Inh,AXL; [1],33%
same,%Inh,BIKE; [1],40%
same,%Inh,BLK; [1],13%
Cl.Oc1ccc(-c2nc(-c3ccccc3)[nH]c2-c2ccncc2)cc1 [SB-428218],%Inh,ACVR2B; [1],13%
same,%Inh,ACVRL1; [1],0%
same,%Inh,ADCK3; [1],5%
same,%Inh,ADCK4; [1],82%
same,%Inh,AKT1; [1],0%
same,%Inh,AKT2; [1],18%
same,%Inh,AKT3; [1],0%
same,%Inh,ALK; [1],44%
same,%Inh,AMPK-alpha1; [1],0%
same,%Inh,AMPK-alpha2; [1],0%
same,%Inh,ANKK1; [1],10%
same,%Inh,ARK5; [1],62%
same,%Inh,ASK1; [1],24%
same,%Inh,ASK2; [1],0%
same,%Inh,AURKA; [1],0%
same,%Inh,AURKB; [1],32%
same,%Inh,AURKC; [1],0%
same,%Inh,AXL; [1],0%
same,%Inh,BIKE; [1],0%
same,%Inh,BLK; [1],58%
Cc1cccc(-c2nc(-c3ccc(S(C)(=O)=O)cc3)sc2-c2ccnc(NCCc3ccccc3)c2)c1,%Inh,ACVR2B; [1],3%
same,%Inh,ACVRL1; [1],0%
same,%Inh,ADCK3; [1],0%
same,%Inh,ADCK4; [1],12%
same,%Inh,AKT1; [1],14%
same,%Inh,AKT2; [1],6%
same,%Inh,AKT3; [1],12%
same,%Inh,ALK; [1],0%
same,%Inh,AMPK-alpha1; [1],0%
same,%Inh,AMPK-alpha2; [1],17%
same,%Inh,ANKK1; [1],7%
same,%Inh,ARK5; [1],11%
same,%Inh,ASK1; [1],0%
same,%Inh,ASK2; [1],0%
same,%Inh,AURKA; [1],0%
same,%Inh,AURKB; [1],14%
same,%Inh,AURKC; [1],0%
same,%Inh,AXL; [1],0%
same,%Inh,BIKE; [1],9%
same,%Inh,BLK; [1],16%
Cc1ccc(NC(=O)Nc2cccc(C(F)(F)F)c2)cc1 [GSK955403],%Inh,ACVR2B; 1 µM,0%
same,%Inh,ACVRL1; 1 µM,0%
same,%Inh,ADCK3; 1 µM,5%
same,%Inh,ADCK4; 1 µM,0%
same,%Inh,AKT1; 1 µM,12%
same,%Inh,AKT2; 1 µM,3%
same,%Inh,AKT3; 1 µM,0%
same,%Inh,ALK; 1 µM,0%
same,%Inh,AMPK-alpha1; 1 µM,0%
same,%Inh,AMPK-alpha2; 1 µM,0%
same,%Inh,ANKK1; 1 µM,0%
same,%Inh,ARK5; 1 µM,0%
same,%Inh,ASK1; 1 µM,20%
same,%Inh,ASK2; 1 µM,0%
same,%Inh,AURKA; 1 µM,0%
same,%Inh,AURKB; 1 µM,0%
same,%Inh,AURKC; 1 µM,19%
same,%Inh,AXL; 1 µM,0%
same,%Inh,BIKE; 1 µM,4%
same,%Inh,BLK; 1 µM,0%
Cc1cccc(-c2nc(Nc3cccc(C(N)=O)c3)c3ccccc3n2)n1 [GW876019],%Inh,ACVR2B; [1],19%
same,%Inh,ACVRL1; [1],0%
same,%Inh,ADCK3; [1],20%
same,%Inh,ADCK4; [1],26%
same,%Inh,AKT1; [1],9%
same,%Inh,AKT2; [1],0%
same,%Inh,AKT3; [1],0%
same,%Inh,ALK; [1],22%
same,%Inh,AMPK-alpha1; [1],31%
same,%Inh,AMPK-alpha2; [1],0%
same,%Inh,ANKK1; [1],0%
same,%Inh,ARK5; [1],6%
same,%Inh,ASK1; [1],17%
same,%Inh,ASK2; [1],0%
same,%Inh,AURKA; [1],0%
same,%Inh,AURKB; [1],30%
same,%Inh,AURKC; [1],12%
same,%Inh,AXL; [1],0%
same,%Inh,BIKE; [1],11%
same,%Inh,BLK; [1],21%
COc1ccccc1-c1ccc2c(NC(=O)C3CC3)n[nH]c2n1 [SB-711239],%Inh,ACVR2B; [1],52%
same,%Inh,ACVRL1; [1],0%
same,%Inh,ADCK3; [1],11%
same,%Inh,ADCK4; [1],19%
same,%Inh,AKT1; [1],0%
same,%Inh,AKT2; [1],2%
same,%Inh,AKT3; [1],3%
same,%Inh,ALK; [1],18%
same,%Inh,AMPK-alpha1; [1],5%
same,%Inh,AMPK-alpha2; [1],13%
same,%Inh,ANKK1; [1],9%
same,%Inh,ARK5; [1],0%
same,%Inh,ASK1; [1],11%
same,%Inh,ASK2; [1],17%
same,%Inh,AURKA; [1],0%
same,%Inh,AURKB; [1],0%
same,%Inh,AURKC; [1],0%
same,%Inh,AXL; [1],12%
same,%Inh,BIKE; [1],0%
same,%Inh,BLK; [1],6%
Cc1ccc(C(=O)Nc2ccc(Nc3ccnc4cc(-c5ccccn5)ccc34)cc2O)cc1.Cl [GW440146],%Inh,ACVR2B; [1],25%
same,%Inh,ACVRL1; [1],0%
same,%Inh,ADCK3; [1],0%
same,%Inh,ADCK4; [1],0%
same,%Inh,AKT1; [1],0%
same,%Inh,AKT2; [1],19%
same,%Inh,AKT3; [1],0%
same,%Inh,ALK; [1],27%
same,%Inh,AMPK-alpha1; [1],4%
same,%Inh,AMPK-alpha2; [1],15%
same,%Inh,ANKK1; [1],33%
same,%Inh,ARK5; [1],0%
same,%Inh,ASK1; [1],0%
same,%Inh,ASK2; [1],0%
same,%Inh,AURKA; [1],29%
same,%Inh,AURKB; [1],80%
same,%Inh,AURKC; [1],90.1%
same,%Inh,AXL; [1],0%
same,%Inh,BIKE; [1],39%
same,%Inh,BLK; [1],98.4%
O=C(O)COc1ncnc2cc(-c3ccc4[nH]ncc4c3)sc12,%Inh,ACVR2B; [1],0%
same,%Inh,ACVRL1; [1],6%
same,%Inh,ADCK3; [1],0%
same,%Inh,ADCK4; [1],0%
same,%Inh,AKT1; [1],0%
same,%Inh,AKT2; [1],22%
same,%Inh,AKT3; [1],17%
same,%Inh,ALK; [1],0%
same,%Inh,AMPK-alpha1; [1],13%
same,%Inh,AMPK-alpha2; [1],18%
same,%Inh,ANKK1; [1],12%
same,%Inh,ARK5; [1],0%
same,%Inh,ASK1; [1],0%
same,%Inh,ASK2; [1],0%
same,%Inh,AURKA; [1],45%
same,%Inh,AURKB; [1],28%
same,%Inh,AURKC; [1],0%
same,%Inh,AXL; [1],21%
same,%Inh,BIKE; [1],0%
same,%Inh,BLK; [1],1%
COc1ccc(Nc2nccc(-c3cccc(NC(=O)c4cc5cc(F)ccc5[nH]4)c3)n2)cc1 [GSK1229782],%Inh,ACVR2B; [1],19%
same,%Inh,ACVRL1; [1],0%
same,%Inh,ADCK3; [1],8%
same,%Inh,ADCK4; [1],61%
same,%Inh,AKT1; [1],0%
same,%Inh,AKT2; [1],18%
same,%Inh,AKT3; [1],31%
same,%Inh,ALK; [1],29%
same,%Inh,AMPK-alpha1; [1],34%
same,%Inh,AMPK-alpha2; [1],18%
same,%Inh,ANKK1; [1],0%
same,%Inh,ARK5; [1],28%
same,%Inh,ASK1; [1],0%
same,%Inh,ASK2; [1],0%
same,%Inh,AURKA; [1],16%
same,%Inh,AURKB; [1],0%
same,%Inh,AURKC; [1],66%
same,%Inh,AXL; [1],9%
same,%Inh,BIKE; [1],57%
same,%Inh,BLK; [1],41%
CN(C)CCN(C)C(=O)c1cc(-c2ccncc2)c(-c2ccc(Cl)c(O)c2)o1.Cl.Cl [SB-710397],%Inh,ACVR2B; [1],9%
same,%Inh,ACVRL1; [1],0%
same,%Inh,ADCK3; [1],11%
same,%Inh,ADCK4; [1],45%
same,%Inh,AKT1; [1],0%
same,%Inh,AKT2; [1],0%
same,%Inh,AKT3; [1],0%
same,%Inh,ALK; [1],29%
same,%Inh,AMPK-alpha1; [1],0%
same,%Inh,AMPK-alpha2; [1],0%
same,%Inh,ANKK1; [1],0%
same,%Inh,ARK5; [1],0%
same,%Inh,ASK1; [1],18%
same,%Inh,ASK2; [1],0%
same,%Inh,AURKA; [1],0%
same,%Inh,AURKB; [1],9%
same,%Inh,AURKC; [1],0%
same,%Inh,AXL; [1],8%
same,%Inh,BIKE; [1],13%
same,%Inh,BLK; [1],12%
